Source: PubChem BioAssay AID1851 (National Center for Advancing Translational Sciences (NCATS), 2009)
Out of some 16,000 compounds screened, about 2,600 (16%) were called active. Inconclusive results (about 20%) are left out. The call rests on the fitted dose curve; in most records, active means well fitted curve in the direction sought with a large enough effect; inconclusive means small, poorly fitted or top-dose-only effect, or effect the other way; inactive means no such curve, though single readings can be large or run the other way. Only a sample is shown.

target: Cytochrome P450 2D6 (Homo sapiens) (UniProt P10635); experiment: Cytochrome panel assay with activity outcomes; conditions: recombinant CYP, pro-luciferin dealkylation, luminescence, p450-cyp2d6; series mostly up to 57.1 µM
On the % scale 0 is the no-effect control and ±100 the full control effect.

Cytochrome P450 2D6 (Homo sapiens), sequence (P10635 whole entry, looked up): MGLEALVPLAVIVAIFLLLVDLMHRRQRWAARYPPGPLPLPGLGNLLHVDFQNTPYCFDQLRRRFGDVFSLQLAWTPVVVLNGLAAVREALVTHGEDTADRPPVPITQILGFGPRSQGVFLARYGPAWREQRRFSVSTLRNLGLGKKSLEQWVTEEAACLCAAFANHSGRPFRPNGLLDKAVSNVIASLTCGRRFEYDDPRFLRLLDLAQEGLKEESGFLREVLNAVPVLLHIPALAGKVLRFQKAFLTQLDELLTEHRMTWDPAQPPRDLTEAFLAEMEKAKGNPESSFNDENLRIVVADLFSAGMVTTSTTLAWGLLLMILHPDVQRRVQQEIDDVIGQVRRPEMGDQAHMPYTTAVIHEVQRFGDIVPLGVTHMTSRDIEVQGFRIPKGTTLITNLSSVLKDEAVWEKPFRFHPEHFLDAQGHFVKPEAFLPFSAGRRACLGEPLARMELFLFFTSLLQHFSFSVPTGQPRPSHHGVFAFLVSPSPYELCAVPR

AC50, inactive:
COc1cc(S(C)=O)ccc1-c1nc2ncccc2[nH]1 (stereo not given)
CC1CCCC(NC(=O)C2CCN(S(=O)(=O)N3CCOCC3)CC2)C1C (stereo not given)
Cc1nc2cncnc2n(Cc2ccccc2)c1=O
CC(=O)c1sc(NC(=O)C(C)C)nc1C
Cc1ccc(NC(=O)c2ccc(NCC3CCCO3)c([N+](=O)[O-])c2)cc1Cl (stereo not given)
CCOC(=O)c1cc(CC)sc1NC(=O)C(c1ccccc1)c1ccccc1
O=C1NCCN1Cc1cccc(Cl)c1
CN(C)c1ncc2nc(-c3cc(F)cc(F)c3)c(=O)n(Cc3cccs3)c2n1
CC(C)(C)c1nc(SCC(=O)Nc2ccc(N3CCOCC3)cc2)c2ccccc2n1
COCCn1c(=O)c(-c2cccs2)nc2cnc(Oc3ccccc3)nc21
CCOCCCn1cnc2c(c1=O)c1nc3ccccc3nc1n2-c1ccccc1
COc1ccc(CCNC(=O)CC(NS(=O)(=O)c2ccc(NC(C)=O)cc2)C(C)C)cc1OC (stereo not given)
C[C@H](N)CCCC(C)(C)O
CCOc1ccc(C(=O)CCC(=O)O)cc1
Cc1noc(C)c1C(=O)N1CCC[C@@]2(CCN(Cc3nccs3)C2)C1
CCc1nc2c(c(SC)nn2-c2ccccc2)c(N)c1C(=O)OC
NC(=O)C1(N2CCCCC2)CCN(C(=O)c2cccn3c(=O)c4cc(Cl)ccc4nc23)CC1
Cc1ccc(Nc2nc(-c3sc(NC(=O)c4cccc(Cl)c4)nc3C)cs2)cc1
CN[C@]1(C)[C@@H]2CC[C@@H](C2)C1(C)C
Cc1ccccc1N1CCN(C(=O)c2ccccc2NC(=O)/C=C\C(=O)O)CC1
COc1cc(C2C(C#N)=C(N)N(c3sc4c(c3C#N)CCCC4)C3=C2C(=O)CC(C)(C)C3)cc(OC)c1OC (stereo not given)
O=c1cc(CN2CCN(c3ccc(F)cc3)CC2)c2cc3c(cc2o1)CCCC3
Cc1ccc(C(=O)NC(=S)Nc2cc(C(F)(F)F)ccc2Cl)cc1
O=C(O)c1ccc(Sc2nnnn2-c2ccccc2)c([N+](=O)[O-])c1
CCSc1nnc(NC(=O)Cc2ccc(OC)c(OC)c2)s1
CCOC(=O)c1ccc(NC(=O)C2CCCO2)cc1 (stereo not given)
COc1ccc(Cc2nnc(NC(=O)Cn3cnc4c3c(=O)n(C)c(=O)n4C)s2)cc1OC
COc1ccc(NC(=O)c2cc(S(=O)(=O)N3CCS(=O)(=O)CC3)ccc2Cl)cc1
CO/N=C(\C(=O)N[C@@H]1C(=O)N2C(C(=O)[O-])=C(C[N+]3(C)CCCC3)CS[C@@H]12)c1csc(N)n1
O=c1c(-c2cc(F)cc(F)c2)nc2cnc(N3CCOCC3)nc2n1C1CC1
Cc1cc2cc(CNC(=O)CC(C)C)ccc2n1C
COC(=O)c1c(NC(=O)Cn2cc([N+](=O)[O-])cn2)sc2c1CCC2
CC(=O)Nc1ccc(S(=O)(=O)c2ccc(N)cc2)cc1
FC(F)(F)c1cc(C(F)(F)F)c2ccc(N/N=C/c3cccc(Cl)c3)nc2n1
CN(C)CCNC(=O)Cn1nc(-c2ccc(Cl)cc2)ccc1=O
CCOc1ccccc1NC(=O)C1=C(C)NC(=O)NC1c1cccc(OC)c1OC (stereo not given)
CC1(C)S[C@@H]2[C@H](NC(=O)[C@@H](N)c3ccc(O)cc3)C(=O)N2[C@H]1C(=O)O
Cn1c(=O)c2[nH]cnc2n(C)c1=O
O=C(Nc1cnn(Cc2ccc(Cl)cc2Cl)c1)c1cc(-c2cccs2)on1
N#CCCn1c(=O)c(-c2cccc(C#N)c2)nc2cnc(N3CCOCC3)nc21
COc1ccccc1NC(=O)CSc1nc2ccccc2cc1Cc1ccccc1
CNC[C@H](O)[C@H](O)[C@H](O)[C@H](O)CO
CC[n+]1c(P(=O)([O-])c2ccccc2)[nH]c2ccccc21
Cn1c(C(=O)O)c(CC(=O)NCc2cccnc2)c2ccccc21
CCN(CC)S(=O)(=O)c1ccc(C(=O)NC2=C(C(=O)OC)SCC2)cc1
Cc1oc2c(C)c(O)ccc2c(=O)c1-c1ccc2ccccc2n1
Cc1ccc(C(=O)NCCCN2CCOCC2)cc1N1CCCC1=O
CC(=O)[C@@H]1CC[C@@H]2[C@@H]3C[C@H](C)C4=CC(=O)CC[C@@]4(C)[C@H]3[C@H](O)C[C@]21C
CCNC(=S)NNC(=O)c1cc(C)on1
CC(C)[C@@H]1[C@H]2CC[C@H](C2)[C@H]1N
CCN(CC)S(=O)(=O)c1cc(C(=O)OC)ccc1Cl
Cc1cc(NS(=O)(=O)c2ccc(NC(=O)CN3C(=O)c4ccccc4C3=O)cc2)nc(C)n1
O=C(Oc1ccc2ccccc2c1Br)N1CCCCCC1
Nc1nonc1-c1noc(CCCN2C(=O)c3ccccc3C2=O)n1
O=C(Cc1ccccc1)NC1CCN(S(=O)(=O)c2ccc(C(=O)O)cc2)CC1
COc1ccc(N2C(=O)CSC2c2cccc(F)c2)c(OC)c1 (stereo not given)
COc1ccccc1-n1c(SCC(=O)N2CCCC2)nc2cccnc21
COc1ccc(C(=O)N2CCC3(CCN(Cc4ccncc4)CC3)CC2)cc1
C=CCSc1nnc(NC(=O)COc2ccc3ccccc3c2)s1
CCc1ccc2c(c1)cc(CN(C(=S)Nc1cccc(C)c1)C1CC1)c1nnnn12
Cc1nnsc1SC(C)C(=O)O (stereo not given)
COc1ccc(C(=O)N2CCC3(CC2)CN(C(=O)Nc2cccc(C#N)c2)C3)cc1
CCc1c(C)c2c(C)[nH]nc2oc1=O
COc1ccc(S(=O)(=O)N2CCC[C@H]2C(=O)NC2=NCCS2)cc1
O=C(O)Cc1c[nH]c2ccc(O)cc12
Cc1nc2cnc(N(C)C)nc2n(CCC#N)c1=O
CCOc1cc(/C=N/NC(=O)CN2CCCCC2)ccc1OCc1ccccc1
CC(=O)N1CCC2(CCCN(C(=O)Nc3cccc(F)c3)C2)CC1
Cc1ccc(CN(C(=O)c2cc3ccccc3oc2=O)C2CCS(=O)(=O)C2)cc1 (stereo not given)
COc1cc(/C=C(\C#N)C(=O)c2ccc(O)c(O)c2)cc(I)c1O
C=CCNC(=O)c1onc(CSc2ccc(F)cc2)c1C(=O)O

AC50, active:
O=C(Cn1c(SCC(=O)N2CCc3ccccc3C2)nc2ccccc21)NC1CCCC1 25.1 µM
COc1ccc(C(=O)N/N=C2/SCC(=O)N2Cc2ccc3c(c2)OCO3)cc1OC 15.8 µM
O=C(c1ccco1)N1CCC2(CCN(Cc3nccs3)CC2)CC1 1 µM
COC(=O)[C@H](Cc1ccccc1)NC(=O)N1CCN(Cc2ccccc2)CC1 11.2 µM
COC(=O)c1sccc1-c1ccc(C(=O)Nc2cccc(Cl)c2)o1 15.8 µM
CC(=O)SC[C@@H](Cc1ccccc1)C(=O)NCC(=O)OCc1ccccc1 0.316 µM
COC(=O)N1CCC2(CCN(Cc3cc(C(F)(F)F)cc(C(F)(F)F)c3)CC2)CC1 10 µM
Cc1ccc2nc(C3CCCN(C(=S)Nc4ccccc4C)C3)[nH]c2c1 (stereo not given) 2 µM
Nc1cc(Cl)ccc1Oc1ccc(Cl)cc1 15.8 µM
CC(C)CCn1nnnc1C(c1ccc(F)cc1)N1CCN(C(=O)c2ccco2)CC1 (stereo not given) 14.1 µM
CCOc1ccc(NC(=S)N(Cc2ccc(Cl)cc2)Cc2ccco2)cc1 7.94 µM
c1ccc(Nc2ncnc3ccc(-c4ccc5c(c4)OCO5)cc23)cc1 0.126 µM
CN(Cc1ccco1)c1nc(-c2ccc3c(c2)OCO3)nc2ccccc12 10 µM
COc1ccc(NC(=O)N2CCCC3(CCN(C(=O)c4c(C)noc4C)CC3)C2)cc1 10 µM
NC(=NC1C2CC3CC(C2)CC1C3)Nc1ccc(I)cc1 (stereo not given) 0.0398 µM

activity, negative = inhibition, inactive:
CC[C@](N)(C(=O)O)C(C)C 10.5% [at 11.4 µM]
Cc1ccccc1S(=O)(=O)O[C@@H]1NS(=O)(=O)c2ccccc21 6.51% [at 11.4 µM]
CC(C)=NO[C@@H](C)c1cn([C@@H]2COC[C@@H]2O)nn1 14.3% [at 11.4 µM]
O=C(O)/C(Cc1ccc([N+](=O)[O-])cc1)=N/O 6.05% [at 11.4 µM]
Nc1nc(SCc2ccccc2Cl)cc(C(=O)O)n1 4.28% [at 11.4 µM]
Clc1ccc(Cl)c(Nc2ccnc(SCc3ccccc3)n2)c1 -0.772% [at 11.4 µM]
Cc1cc(C)c2nc3c(c([C@H](O)[C@@H]4CCCCN4)c2c1)CC/C3=C/c1ccc(Cl)cc1 0.19% [at 11.4 µM]
O=[N+]([O-])c1ccc2c(c1)Cc1cc(N=Cc3ccc4c(c3)OCO4)ccc1-2 -11.6% [at 11.4 µM]
COc1cc(Cl)c(CC(=O)c2c[nH]c3ccccc23)cc1OC -18% [at 11.4 µM]
